The supplement of paper PMC10646978
± gives the standard deviation.

Columns and labels:
Conditions in all cases: modulator concentration 10 µM
[1] = test system: RAW-Dual (murine macrophage reporter line); test: NF-kB reporter (SEAP) activity fold change vs agonist alone; higher = enhanced NF-kB activity
Summary of the method: (§1)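 In 384-well plates holding 50 000 RAW-Dual murine macrophage reporter cells per well, compound at 10 μM final was pre-incubated for 1 hour at 37 °C, after which a PRR agonist was added overnight. Supernatant SEAP read with QUANTI-Blue at 620 nm absorbance reported NF-κB, and Lucia luciferase read with QUANTI-Luc luminescence reported IRF. Fold change values come from dividing each reporter signal by the mean of agonist-only control wells on the same plate, averaged over replicate plates with propagated errors.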

[2] = test system: RAW-Dual (murine macrophage reporter line); test: IRF reporter (Lucia luciferase) activity fold change vs agonist alone; higher = enhanced IRF activity
Summary of the method: as §1

[3] = test system: RAW-Dual (murine macrophage reporter line); test: viability score (confluency relative to resting cells, overnight) (fraction); higher = more viable, active = viable (0.7 or more)
Summary of the method: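 In 384-well plates, RAW-Dual macrophages received compound at a final 10 μM overnight. Two confluency masks were then made with IncuCyte software from IncuCyte images of all imaged wells. The viability score is defined as confluency relative to resting cells. Passing the cutoff required both masks to lie above 70% of resting cells.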

[4] = agonist: CpG ODN 1826 0.5 ug/mL

Row | SMILES | NF-kB reporter [1, 4] | NF-kB reporter ([1]; agonist: LPS 0.1 ug/mL) | NF-kB reporter ([1]; agonist: MPLA […]) | IRF reporter ([2]; agonist: 3'3'-cGAMP 10 ug/mL) | IRF reporter ([2]; agonist: LPS 0.1 ug/mL) | IRF reporter ([2]; agonist: MPLA […]) | viability score [3]
1 | CCCOc1cccc(C(=O)Nc2scc(-c3ccccc3)c2C(=O)OC(C)C)c1 | 1.79 ± 0.35 | 1.24 ± 0.16 | 2.23 ± 0.46 | 0.635 ± 0.056 | 0.66 ± 0.22 | 0.65 ± 0.041 | 0.883 (active)
2 | CCOC(=O)c1c(N2C(=O)C3C4C=CC(O4)C3C2=O)sc2c1CCCC2 (configuration not stated) | 0.87 ± 0.067 | 0.792 ± 0.11 | 0.77 ± 0.092 | 0.775 ± 0.038 | 0.962 ± 0.12 | 0.967 ± 0.18 | 0.934 (active)
3 | Cc1ccccc1C(=O)Nc1nc(C(C)(C)C)cs1 | 0.519 ± 0.056 | 0.997 ± 0.047 | 1.12 ± 0.11 | 0.777 ± 0.047 | 1.23 ± 0.13 | 1.35 ± 0.13 | 1 (active)
4 | COC(C(=O)NNC(=O)c1ccccc1Cl)c1ccccc1 (configuration not stated) | 1.3 ± 0.1 | 1.1 ± 0.1 | 1.11 ± 0.1 | 0.618 ± 0.39 | 0.993 ± 0.069 | 0.863 ± 0.081 | 1.01 (active)
5 | O=C(CSc1ccc(F)cc1)N1CCn2nc3c(c2C1)CCC3 | 1.39 ± 0.087 | 1.01 ± 0.1 | 1.05 ± 0.056 | 1.03 ± 0.11 | 1.03 ± 0.064 | 1.03 ± 0.12 | 1 (active)
6 | Cc1cccc(C)c1NC(=O)CC(C)c1ccccc1 (configuration not stated) | 0.982 ± 0.31 | 1.12 ± 0.16 | 1.2 ± 0.14 | 1.03 ± 0.033 | 0.937 ± 0.25 | 1.17 ± 0.33 | 0.915 (active)
7 | Cc1cccc(C(=O)NC(Nc2ccccc2C(F)(F)F)C(Cl)(Cl)Cl)c1 (configuration not stated) | 0.896 ± 0.079 | 1.05 ± 0.077 | 1.22 ± 0.23 | 0.948 ± 0.05 | 1.22 ± 0.2 | 1.26 ± 0.4 | 1.01 (active)
8 | Cc1ccc(S(=O)(=O)c2ccc(O)c(O)c2)cc1 | 0.932 ± 0.074 | 1.02 ± 0.095 | 1.03 ± 0.086 | 0.599 ± 0.036 | 1.31 ± 0.096 | 1.08 ± 0.12 | 0.987 (active)
9 | O=c1cc(-c2ccc(O)c(O)c2)oc2cc(O)cc(O)c12 [Prestw-870] | 1.08 ± 0.18 | 1.21 ± 0.12 | 2 ± 0.16 | 0.181 ± 0.0054 | 0.663 ± 0.14 | 0.61 ± 0.065 | 0.995 (active)
10 | CCOC(=O)Cc1cc(OC)c(OC)cc1C(C)=NNc1ccccc1 | 0.719 ± 0.056 | 0.831 ± 0.12 | 0.98 ± 0.085 | 0.816 ± 0.055 | 1.13 ± 0.065 | 1.09 ± 0.15 | 1 (active)
11 | COc1cc(Cl)c(C)cc1NC(=O)c1ccccc1Cl | 0.906 ± 0.26 | 1.11 ± 0.062 | 1.4 ± 0.22 | 0.914 ± 0.042 | 0.991 ± 0.15 | 1.1 ± 0.12 | 0.981 (active)
12 | COc1ccccc1C(=O)Nc1cnc(N2CCN(c3ccccn3)CC2)nc1 | 0.887 ± 0.038 | 1.02 ± 0.12 | 1.2 ± 0.066 | 0.913 ± 0.086 | 0.991 ± 0.21 | 1.12 ± 0.43 | 0.877 (active)
13 | Cc1ncsc1C(=O)N1CC(OCC(F)(F)F)C1 | 0.974 ± 0.11 | 0.996 ± 0.08 | 1.01 ± 0.095 | 1.08 ± 0.11 | 1.01 ± 0.09 | 0.999 ± 0.25 | 1 (active)
14 | Cc1ccc(C)c(NC(=O)CCN2CCN(C=O)CC2)c1 | 0.822 ± 0.17 | 0.905 ± 0.088 | 0.967 ± 0.079 | 0.962 ± 0.045 | 1.27 ± 0.37 | 1.33 ± 0.18 | 0.979 (active)
15 | CC1(C)CC(=O)C=C(Nc2ccc(Br)c(Cl)c2)C1 | 0.734 ± 0.066 | 0.962 ± 0.067 | 0.839 ± 0.083 | 1.14 ± 0.06 | 1.08 ± 0.066 | 1.08 ± 0.12 | 1.02 (active)
16 | O=C(CCC1CCCCC1)Nc1ccc(Br)cc1 | 1.02 ± 0.068 | 0.98 ± 0.074 | 1.07 ± 0.029 | 0.591 ± 0.029 | 0.922 ± 0.048 | 0.976 ± 0.096 | 0.986 (active)
17 | COC(=O)C1=C(C)NC(C)=C(C(=O)OC)C1c1ccc(-c2ccc(Cl)cc2Cl)o1 | 1.01 ± 0.081 | 0.943 ± 0.064 | 0.922 ± 0.092 | 0.872 ± 0.022 | 1.23 ± 0.11 | 1.22 ± 0.22 | 1.02 (active)
18 | CCN(CC)c1ccc(NC(=O)C(C)(C)C)cc1 | 0.969 ± 0.075 | 1.02 ± 0.075 | 0.98 ± 0.12 | 0.901 ± 0.074 | 1.22 ± 0.17 | 1.36 ± 0.25 | 1.04 (active)
19 | CC1(C)CC(=O)C2=C(C1)OC(N)=C(C#N)C21CCCCC1 | 1.01 ± 0.18 | 0.866 ± 0.07 | 0.895 ± 0.14 | 0.867 ± 0.024 | 1.13 ± 0.15 | 1.18 ± 0.14 | 1 (active)
20 | Br.O=S(=O)(c1ccc(-c2csc(Nc3ccc(Cl)cc3)n2)cc1)N1CCCC1 | 0.941 ± 0.15 | 1.04 ± 0.13 | 0.869 ± 0.069 | 0.885 ± 0.026 | 1.19 ± 0.17 | 1.48 ± 0.28 | 0.991 (active)
21 | Oc1c2c(nc3cc(-c4ccc(Cl)cc4)nn13)CCS2 | 1.1 ± 0.09 | 0.945 ± 0.12 | 0.973 ± 0.031 | 0.976 ± 0.038 | 0.967 ± 0.047 | 1.11 ± 0.14 | 0.998 (active)
22 | CC(Oc1ccccc1)C(=O)NC1CC(C)(C)NC(C)(C)C1 (configuration not stated) | 0.76 ± 0.059 | 0.966 ± 0.085 | 1.06 ± 0.1 | 0.993 ± 0.045 | 1.26 ± 0.079 | 1.35 ± 0.14 | 1.02 (active)
23 | CC1=NN(c2ccc(C(=O)O)cc2)C(=O)C1=Cc1ccc(-c2cc(C)c(C)cc2[N+](=O)[O-])o1 | 0.951 ± 0.057 | 0.969 ± 0.076 | 0.947 ± 0.073 | 1 ± 0.066 | 0.976 ± 0.07 | 0.92 ± 0.23 | 0.997 (active)
24 | CCN(CC)CC(=O)Nc1c(C)cccc1C.Cl | 1.03 ± 0.079 | 0.968 ± 0.063 | 1.03 ± 0.051 | 0.89 ± 0.075 | 0.927 ± 0.039 | 0.865 ± 0.11 | 0.997 (active)
25 | C=C1c2cccc(O)c2C(=O)C2=C(O)[C@]3(O)C(=O)C(C(N)=O)=C(O)[C@@H](N(C)C)[C@@H]3[C@@H](O)[C@H]12.Cl | 1.16 ± 0.29 | 0.985 ± 0.064 | 0.952 ± 0.07 | 0.914 ± 0.045 | 1.22 ± 0.23 | 1.14 ± 0.13 | 0.962 (active)
26 | NC(=NOC(=O)C(c1ccccc1)C1CCCC1)c1ccccn1 (configuration not stated) | 0.796 ± 0.062 | 0.857 ± 0.055 | 1.06 ± 0.1 | 0.613 ± 0.042 | 1.38 ± 0.083 | 1.62 ± 0.15 | 0.982 (active)
